Compound activity deposited in PubChem by National Center for Advancing Translational Sciences (NCATS).
SW480 rerep: induces DNA re-replication in SW480 colon adenocarcinoma cells. 1.8% of 340,000 active. SW480 DNA re-replication, Hoechst DNA content imaging, 48 h. Potency, µM (top dose mostly 46.1 µM), for inactives: top-dose re-replication activation, most hits filed as activators; also: % of control where 0% means no effect; nearly all actives have a fitted effect of over 55% in size
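Cells (250 per well) received 23 nL compound or DMSO by pin tool and were kept 48 hr at 37 C, 5% CO2. Nuclei were then stained with Hoechst for 40 min and scanned for DNA content.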
PINK1 expr mod: PINK1 expression modulation; Potency, µM (titrated, usually from 76.6 µM), inactives show at the highest dose activation (PINK1 increase), most hits filed as activators; 0.2% of 410,000 active; AID 624263; PINK1 immunofluorescence, high-content cytometry, 24 h; active = well fitted activation curve with a large enough effect; inconclusive = small, poorly fitted or top-dose-only effect; cell line not stated here; also: % of control where 0% means no effect; nearly all actives have a fitted effect of over 65% in size
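Readout is PINK1 immunofluorescence, quantified alongside mitochondrial, cell and nuclear markers by laser-scanning microplate cytometry. Cells from a stable line were exposed to compound titrations (5 concentrations) for 24 hours, with CCCP controls.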
KB-3-1 cytotox: kills parental KB-3-1 adenocarcinoma cells | KB-3-1 viability, CellTiter-Glo ATP luminescence, 72 h | Potency, µM (titrated, usually from 46.1 µM), most hits filed as cytotoxic | 1.4% of 400,000 active; also: % is scaled to controls: 0 for no effect and ±100 for the full control effect; nearly all actives have a fitted effect of over 60% in size
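Cytotoxicity measured as CellTiter-Glo luminescence after 72 h at 37 C. Compound titrations were pinned onto drug-naive KB-3-1 parental adenocarcinoma cells grown in DMEM with 10% FBS, and normalized data fitted to concentration-response curves.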
KB-V1 MDR tox: kills drug-selected multidrug resistant KB-V1 cells; KB-V1 MDR cells viability, CellTiter-Glo, 72 h; Potency, µM (titrated, usually from 46.1 µM), actives largely listed as cytotoxic; 3.4% of 400,000 active; AID 1347076; also: % is scaled to controls: 0 for no effect and ±100 for the full control effect; nearly all actives have a fitted effect of over 60% in size
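Luminescent ATP read-out (CellTiter-Glo, 10 min) measures survival of drug-selected KB-V1 MDR cells after 72 h, 37 degrees C compound exposure. Medium: phenol-red-free DMEM, 10% FBS. Values from fitted concentration-response curves.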
MCF10A rereplic: DNA re-replication induction in MCF 10a cells. MCF 10A DNA re-replication, Hoechst nuclear intensity, 48 h. Potency, µM (top dose mostly 46.1 µM), for the others: at the highest dose activity, positive = re-replication, most hits filed as activators. 2.9% of 350,000 active; also: % of control where 0% means no effect; nearly all actives have a fitted effect of over 50% in size
An asterisk follows results filed as active; i = inactive; ? = inconclusive; . = no result shown; ! = a repeat was not active; [ ] = remark or other dose. An excerpt weighted towards active compounds, which were near 6.7% of everything screened. Unless noted, calls follow the shape of the dose curve; as a rule, active = well fitted curve in the direction sought with a large enough effect; inconclusive = small, poorly fitted or top-dose-only effect, or another doubt; inactive = no such curve, though single readings can be large; an effect the other way counts as inactive or inconclusive. Potency is read from the fitted curve at half-maximal effect.

SMILES	SW480 rerep	PINK1 expr mod	KB-3-1 cytotox	KB-V1 MDR tox	MCF10A rereplic
CCC(CC)c1nn2c(=O)cc(COc3ccc(NC(=O)c4ccc(C)cc4)cc3)nc2s1	.	9%	i	i	.
O=C(Cc1c(F)c(F)c(F)c(F)c1F)Nc1nc(-c2ccccc2)cs1	-10%	?	?	?	18µM*
Cc1ccc(-c2noc(C3CCCN(C(=O)c4ccccc4Br)C3)n2)o1 (configuration not stated)	7%	2%	i	?	12%
CCOC(=O)c1sc(NC(=O)C2CC(=O)N(c3ccc4c(c3)OCCO4)C2)nc1C (configuration not stated)	0%	1%	i	i	9%
CCOC(=O)c1c(NC(=O)/C=C/C(=O)O)sc(C)c1-c1ccc(F)cc1	0%	-3%	?	?	?
COCCNC(=O)c1cccc(Nc2nc(-c3ccccc3)c3cc(Cl)ccc3n2)c1	?	4%	15µM*	?	2.6µM*
O=C(CN1c2ccccc2Sc2ccccc21)NNC(=S)Nc1ccc(Cl)cc1Cl	0%	?	21µM*	13µM*	?
COc1ccc(C2NC(=O)N(C)C3=C2C(=O)N(c2ccc(Br)cc2)C3)cc1 (configuration not stated)	.	0%	i	i	.
Cc1cccc(C)c1NC(=O)N1CCC(C(N)=O)(N2CCCCC2)CC1	.	3%	i	?	.
CN(C)c1ccc(C(c2ccc(N(C)C)cc2)C(O)c2ccccc2)cc1 (configuration not stated)	-3%	1%	i	16µM*	23%
NC(N)=N/N=C/c1ccc(OCc2ccccc2Cl)cc1	13µM*	-8%[38.3 µM]	?	i	-1%
CCN(CC)CCC(=O)N1c2ccccc2Sc2ccc(NC(=O)OC)cc21	?	0%	i	i	23µM*
CCOC(=O)C1=C(CN(C)Cc2ccccc2)NC(=O)NC1c1ccc(OC(C)C)cc1 (configuration not stated)	.	5%	i	i	.
Cc1ccc(/C(C#N)=C\c2ccc(N3CCOCC3)o2)cc1	-1%	?	i	i	-4%
COc1ccc(C(=O)Nc2ncnc3nc[nH]c23)cc1	.	0%	i	i	.
CCO[C@H]1OC(C(=O)NC2CC2)=C[C@@H](c2ccccc2)[C@@H]1CCCO	?	2%	i	i	23µM*
COCC(=O)N1CCC2(CCCN(Cc3ccccc3OC)C2)CC1	.	0%	.	.	.
O=C(C[n+]1cc(Br)cc2ccccc21)c1ccccc1	?	40µM*	i	i	-4%
CC(C)c1ccc(CC(=O)N2CCC2(C)C(=O)Nc2cnc3ccccc3c2)cc1 (configuration not stated)	.	0%	i	i	.
Cc1cccc(N(C(=O)CNC(=O)c2ccco2)C(C(=O)NC2CCCCC2)c2cccnc2)c1 (configuration not stated)	-7%	0%	i	i	-4%
Cc1cc(C)c(NS(=O)(=O)c2cc(-c3cnc(C4CC4)o3)ccc2C)c(C)c1	.	1%	i	i	.
C/C(=N\OCC(=O)OC(C)C(=O)Nc1ccc(C(N)=O)cc1)c1ccc2c(c1)OCO2 (configuration not stated)	9%	1%	.	.	0%
COc1ccc(OC(C)C(=O)Nc2cccc([N+](=O)[O-])c2)cc1 (configuration not stated)	-149%	3%	i	16µM*	-43%
O=C(Nc1ccc2c(c1)OCCO2)c1ccco1	-9%	11µM*	i	i	2%
COc1ccccc1N1C(=O)c2cccc3c(N(C)CCO)ccc(c23)C1=O	-5%[1.84 µM]	1%	i	i	-3%
SMILES	SW480 rerep	PINK1 expr mod	KB-3-1 cytotox	KB-V1 MDR tox	MCF10A rereplic
Cc1ccc(-c2cc(-c3ccccc3Cl)[nH]n2)c(O)c1	16%	7%[38.3 µM]	i	i	6%
CCCCCCn1c(SCC(C)C)nc2c1c(=O)[nH]c(=O)n2C	0%	5%	?	10µM*	0%
C=CCN(CC=C)C(=S)NC(=O)c1ccc(OC)cc1	1%	2%	i	16µM*	-2%
CCN1C(=O)c2cccc3c(S(=O)(=O)N(C(C)=O)c4ccc(OC(C)=O)cc4)ccc1c23	11%	4%	i	?	?
Cc1ccc(-n2cc3c(-c4cccc(Br)c4)nnc(C)c3n2)cc1	0%	?	?	16µM*	14%
COc1cc(C2NC(=O)NC(C)=C2C(=O)OCc2ccc(C)cc2)cc(OC)c1OC (configuration not stated)	?	4%	i	i	1%
COC(=O)C[C@H]1C=C[C@H](NC(=O)Nc2ccccc2OC)[C@@H](CO)O1	.	.	i	i	.
Cc1ccc(C[n+]2cc(-c3ccc(Cl)cc3)n3c2CCC3)cc1	2%	3%	6.5µM*	?	11%
O=C(Nc1ccc2c(c1)OCCO2)c1ccccn1	1%	4%	18µM*	?	3%
O=[N+]([O-])c1ccc(Cl)c(CN2CCN(c3ncc(Cc4ccccc4)cn3)CC2)c1	.	.	?	5.2µM*	.
COc1ccc(-c2nc(NC(=O)C3CC(=O)N(c4ccc5c(c4)OCCO5)C3)sc2C)cc1 (configuration not stated)	4.1µM*	2%	13µM*!	?	3.3µM*
COc1ccccc1-c1c(C(F)(F)F)oc2cc(OS(C)(=O)=O)ccc2c1=O	-5%	4%	?	21µM*	1%
CC(=O)c1ccccc1NC(=O)COC(=O)CN1C(=O)C2CCCCC2C1=O (configuration not stated)	2%	0%	i	i	1%
CC(Oc1ccc(Cl)cc1Cl)c1nc(-c2ccc(NC(=O)c3ccco3)cc2)no1 (configuration not stated)	-2%	4%	i	5.8µM*	25%
CC(C)(C)n1nnnc1C(c1ccccc1)N1CCN(c2ccc(C(F)(F)F)cn2)CC1 (configuration not stated)	.	4%	?	i	.
Cc1ccc(C(=O)Nc2cccc(S(=O)(=O)N(C)c3ccccc3)c2)o1	-1%	4%	i	16µM*	7%
CCN(CC)c1nc(C#N)cc(-c2ccc(OC)cc2)n1	12µM*	4%	7.3µM*	5.8µM*	15µM*
CN1CCn2cnc(C(=O)NCCCCCNC(=O)OC(C)(C)C)c2C1=O	.	1%	i	i	.
COc1cc2nc(N3CCCCC3)nc(NC3CCN(C)CC3)c2cc1OC	.	-1%	.	.	.
CCC(=O)Nc1cc2[nH]c(=O)cc(C)c2cc1C	-22%	1%	i	i	0.65µM*
CCn1cc(C(=O)N[C@H](C(=O)NCCN2CCOCC2)C(C)C)c(=O)c2cc3c(cc21)OCO3	-3%	0%	i	?	3%
N#CC1=C(N)Oc2c(oc(CO)cc2=O)C1c1ccccc1[N+](=O)[O-] (configuration not stated)	5.8µM*	1%	i	i	?
